Potency data for 40 molecules are collected here from PubChem BioAssay AID493169 (National Center for Advancing Translational Sciences (NCATS), 2011).

Results filed as inconclusive are left out. A call without a number means that no potency is given here. Activity calls are given as the source filed them. Calls follow the shape of the dose curve; as a rule, active = well fitted inhibition curve with a large enough effect; inconclusive = small, poorly fitted or top-dose-only effect; inactive = flat fitted curve, though single readings scatter.
Potency is read from the fitted curve at half-maximal effect.

A short description of this experiment: CHOP2 Reporter Counterscreen Assay for Inhibitors of Ubiquitin-specific Protease USP2a.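 Also: activated enterokinase alone at 50 pM in a cell-free format rather than USP2a or CHOP2; nearly all actives have a fitted effect of over 55% in size.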 Particulars: purified enterokinase, fluorogenic substrate, 485/531 nm; series mostly up to 38.3 µM. From the text:
NIH Molecular Libraries Probe Centers Network [MLPCN] NIH Chemical Genomics Center [NCGC] MLPCN Grant: XO1-MH079852-01 PI Name: Nicholson, Ben. Progenra Inc, Malvern, PA NCGC Assay Overview: Homeostasis of cellular proteins is maintained through a combination of synthesis and degradation. The pathway that accounts for the majority of protein degradation is the ubiquitin-proteasomal pathway. Ubiquitin (Ub) is highly conserved in all cells and the generation of a multi-Ub chain typically targets proteins for degradation by the proteasome. However, ubiquitination is highly reversible and dynamic. Deubiquitination, the reverse process, is catalyzed through the action of enzymes referred to as isopeptidases or deubiquitinating enzymes (DUBs). This group of enzymes is collectively responsible for maintaining adequate pools of free ubiquitin and regulating the ubiquitination status of cellular proteins. The class of DUBs referred to as the ubiquitin-specific proteases (USP) family functions endoproteolytically to cleave Ub chains from a wide range of protein substrates. USP2a deubiquitinates fatty acid synthase (FASN) which has recently been identified as an emerging oncology target. To identify inhibitors of USP2a a cell-free assay was employed. This assay is a counterscreen against the reporter enzyme used to measure USP2a activity in the primary qHTS assay. The reporter enzyme is a protease (enterokinase, EK; EC 3.4.21.9), which is activated when a Ub sequence is cleaved by USP2a. The counterscreen assay is performed in the same buffer and conditions as the primary USP2a coupled assay but uses fully activated EK alone. The assay gives a fluorescent read-out at excitation/emission wavelengths of 485/531. The assay was provided by Progenra, Inc. and has been licensed for sale by LifeSensors, Inc.
NCGC Assay Protocol: The assay buffer, prepared fresh at the day of the assay, contains 20mM Tris-HCl pH 8.0, 2mM CaCl2, 2mM beta-Mercaptoethanol, 0.05% CHAPS. 3uL of 100 pM EK (50 pM final) was dispensed into a medium-binding black solid Kalypsys 1,536 well plate using the Kalypsys dispenser. The assay plate was then pinned with 23nL compounds in DMSO with the Kalypsys pintool in columns 5-48 (0.3% final DMSO concentration). The negative control was buffer/DMSO only in column 3. The assay plate is incubated at RT for 30min. Subsequently, 3uL of reporter substrate (25nM final) were dispensed into the plate using the Kalypsys dispenser. Plates were read after 10 min at RT on a ViewLux (Perkin Elmer) plate reader using the following wavelengths: Ex 485nm /Em 531nm. Data were normalized to the AC100 inhibition (buffer alone). Concentration-response curves were fitted to the normalized data and the concentration-response curves were then classified based on curve quality (r2), response magnitude and degree of measured activity. The time zero reading was used to flag fluorescence artifacts.
For the molecule `CCC(=O)c1ccc(OCC(=O)NC2CCN(Cc3ccccc3)CC2)cc1`, the Potency result is “inactive”.

Take `COc1cccc(-c2csc3nnc(SCC(=O)NCc4cccs4)n23)c1`: the Potency entry is “inactive”.

For the molecule `CCCCC(OC(=O)c1cc2occc2n1C)C(=O)NCC1CCCO1` (stereo not given), the Potency entry was “inactive”.

On to `CN(C)CCCN1C(=O)C(=O)/C(=C(/O)c2ccncc2)C1c1cccnc1` (stereo not given), for which the Potency result was “inactive”.

Regarding `CC(=O)c1c(N2CCCC2)[nH]c(-c2ccccc2)nc1=S`, the Potency result is “inactive”.

For `Cc1ccc(-c2c(C#N)c(N)nc3c2CCCCC3)o1`, the Potency entry is “inactive”.

With `O=C(COC(=O)c1ccc(NS(=O)(=O)c2cccs2)cc1)Nc1nc2c(F)c(F)c(F)cc2s1`, the Potency was 10 µM (active).

Consider `Nc1cc(=O)[nH]c(SCc2cccc(Cl)c2)n1`, for which the Potency result is “inactive”.

Take `CCCNC(=O)CS(=O)Cc1nc(-c2ccccc2C)oc1C` (stereo not given): the Potency result is “inactive”.

For `COc1ccc(NC(=O)c2cc(-c3ccco3)nc3ccccc23)cc1S(=O)(=O)N1CCOCC1`, the Potency was 5.62 µM (active).

As to `Cc1cc(-c2csc(NC(=O)c3ccc(=O)[nH]c3)n2)c(C)n1Cc1ccccc1`, the Potency entry was “inactive”.

Take `CCOC(=O)C1CCCN(C(=O)c2cc(-c3ccco3)nc3ccccc23)C1` (stereo not given): the Potency was 5.62 µM (active).

Turning to `O=c1/c(=C/c2ccco2)sc2n1CN(c1cccc(Br)c1)CN=2`, the Potency entry is “inactive”.

For `COC(=O)c1ccc(NC(=O)CSC2=Nc3ccccc3C3CC=NN23)cc1` (stereo not given), the Potency entry is “inactive”.

For `CC(C(=O)Nc1ccc(C(=O)O)c(O)c1)N1C(=O)/C(=C\c2ccco2)SC1=S` (stereo not given), the Potency is 7.94 µM (active).

`CCCCCCCCCCCCCCCCn1cc[n+](C)c1`: the Potency is 10 µM (active).

With `Cc1csc(NC(=O)CCn2c(=O)sc3ccccc32)n1`, the Potency entry was “inactive”.

In the case of `N#CNC(=Nc1cccc(F)c1)SCc1cccc(F)c1`, the Potency entry is “inactive”.

Consider `O=C(Nc1nc(-c2ccco2)c(-c2ccco2)s1)c1ccc(F)cc1F`, for which the Potency was 10 µM (active).

With `CC1CCCCC1NC(=O)CSCC(=O)O` (stereo not given), the Potency result is “inactive”.

In the case of `OCCN(Cc1ccccc1)c1ncnc2sccc12`, the Potency result is “inactive”.

`CC1CCN(CC(O)COc2cccc(F)c2)CC1` (stereo not given): the Potency result is “inactive”.

In the case of `O=C(Nc1nnc(SCCC2OCCO2)s1)C1CC(=O)N(c2ccc(F)cc2)C1` (stereo not given), the Potency is 11.2 µM (active).

For the molecule `CCOc1cc(/C=C/c2nc3cc(C)c(C)cc3s2)ccc1OCC(=O)N1CCOCC1`, the Potency entry is “inactive”.

As to `CCCCCCCCCCCCCCCC[N+](C)(C)CCN(Cc1ccc(OC)cc1)c1ncccn1`, the Potency is 10 µM (active).

On to `CCC(C)(C)n1nnnc1C(c1ccc(C)cc1)N1CCCC1` (stereo not given), for which the Potency result was “inactive”.

Consider `Cc1ccc(-c2c(C)n([O-])c3c([n+]2=O)CCC3)o1`, for which the Potency entry was “inactive”.

For the molecule `CCCCCCCCCCC[N+](C)(C)CC/C=C1/c2ccccc2Sc2ccc(Cl)cc21`, the Potency was 11.2 µM (active).

For `Cn1c(SCc2nc3ccccc3s2)nnc1-c1cccs1`, the Potency entry was “inactive”.

Regarding `CCOC(=O)N1CCN(C(=O)CN(c2cccc(C)c2)S(=O)(=O)c2ccccc2)CC1`, the Potency result is “inactive”.

As for `CCOC(=O)C(=O)Nc1nc(-c2ccc3c(c2)CCN3C(=O)C2CC2)c(C)s1`, the Potency entry is “inactive”.

Regarding `O=C(Nc1cccc(Cl)c1)Nc1nnc(CC2=CCCCC2)s1`, the Potency result was “inactive”.

`O=C(Nc1cnn(Cc2ccccc2)c1)c1nc2ncccn2n1`: the Potency result was “inactive”.

Turning to `Cc1cccc(NCc2nc(-c3ccccc3)no2)c1`, the Potency entry is “inactive”.

For the molecule `COc1ccc(-c2[nH]ncc2/C=C(/C#N)C(=O)NC2CCCCC2)cc1`, the Potency result was “inactive”.

As for `Cc1ccc(C)c(S(=O)(=O)c2c(N)n(/N=C/c3ccco3)c3nc4ccccc4nc23)c1`, the Potency entry is “inactive”.

Regarding `CCOc1ccccc1N1C(=O)CC(Nc2ccc(N3CCOCC3)cc2)C1=O` (stereo not given), the Potency entry was “inactive”.

`CC(C)C(=O)N=c1sc2cc(F)cc(F)c2n1C`: the Potency entry was “inactive”.

As to `Cc1ccc(C(=O)NCCCc2ccccc2)s1`, the Potency result is “inactive”.

On to `CC(C)(C)c1cc(Br)ccc1OCC(=O)Nc1ncn[nH]1`, for which the Potency result is “inactive”.
